G9a inh: G9a (human) methyltransferase inhibition; AID 504332; Potency, µM (series often up to 102 µM), for the others: at the top dose activity, negative = inhibition, most hits filed as inhibitors; Q96KQ7; G9a H3K9 monomethylation, AlphaScreen, 2 h; actives 8.8% (n = 350,000); also: % is scaled to controls: 0 for no effect and ±100 for the full control effect; nearly all actives have a fitted effect of over 75% in size
Target sequence (Q96KQ7 913-1193 limits assumed): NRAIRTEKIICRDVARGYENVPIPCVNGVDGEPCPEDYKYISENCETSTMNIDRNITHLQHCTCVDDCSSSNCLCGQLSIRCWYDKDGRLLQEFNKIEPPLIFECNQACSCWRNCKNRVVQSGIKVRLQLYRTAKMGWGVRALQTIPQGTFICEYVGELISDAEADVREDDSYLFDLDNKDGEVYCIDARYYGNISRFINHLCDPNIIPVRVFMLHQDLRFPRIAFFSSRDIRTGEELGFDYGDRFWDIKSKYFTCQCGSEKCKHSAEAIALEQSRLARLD
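Chemiluminescent proximity detection of H3K9 monomethylation, read after 10 min bead incubation in the dark. Reaction: 20 nM G9a, 500 nM biotin-H3K9 peptide, 20 uM SAM cofactor, 2 h, room temperature, following 15 min enzyme-compound preincubation.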
GLS inhibitor: glutaminase GLS (human) inhibition; O94925; GLS enzymatic activity, qHTS titration; Potency, µM (top dose mostly 45.5 µM), for the others: at the highest dose activity change, negative = inhibition, usual class: inhibitors; actives 0.21% (n = 410,000); AID 624170; also: % is scaled to controls: 0 for no effect and ±100 for the full control effect
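Two-point fluorescence kinetic (t0, 30 min RT) for hKGA; glutamate detected via glutamate oxidase–HRP–Amplex Red. Substrate: 1 mM L-glutamine solution; buffer 45 mM KH2PO4, pH 8.2.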
BAZ2B inh: blocks human BAZ2B; AlphaScreen BAZ2B-H3K14Ac peptide displacement; Potency, µM (titrated, usually from 114 µM), for inactives: at the top dose activity change, negative = inhibition, hits mostly inhibitors; actives 4.4% (n = 360,000); AID 504333; also: % is scaled to controls: 0 for no effect and ±100 for the full control effect; nearly all actives have a fitted effect of over 60% in size
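BAZ2B 50 nM plus b-H3(5-23)K14Ac 50 nM, PBS pH 7.4/0.01% Tween-20, 30 min RT; compound added (max 110 uM), 30 min RT; streptavidin donor/Ni-chelate acceptor beads 10 ug/mL final, 20 min dark; AlphaScreen read.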
JMJD2A Tudor: JMJD2A Tudor domain (human) inhibition | O75164 | AlphaScreen JMJD2A-Tudor / H3K4me3 peptide binding | Potency, µM (titrated, usually from 114 µM), for the others: at the highest dose activity change, negative = inhibition, usual class: inhibitors | actives 4.4% (n = 390,000) | AID 504339; also: % is scaled to controls: 0 for no effect and ±100 for the full control effect; nearly all actives have a fitted effect of over 50% in size
HP1b chromo inh: inhibitors of HP1-beta chromodomain binding to methylated histone tails; P83916; AlphaScreen HP1-beta / biotin-H3K9me3 peptide binding; Potency, µM (top dose mostly 114 µM), for the others: top-dose activity change, negative = inhibition, actives largely listed as inhibitors; actives 0.56% (n = 390,000); also: nearly all actives have a fitted effect of over 70% in size
Target sequence (P83916 whole entry, looked up): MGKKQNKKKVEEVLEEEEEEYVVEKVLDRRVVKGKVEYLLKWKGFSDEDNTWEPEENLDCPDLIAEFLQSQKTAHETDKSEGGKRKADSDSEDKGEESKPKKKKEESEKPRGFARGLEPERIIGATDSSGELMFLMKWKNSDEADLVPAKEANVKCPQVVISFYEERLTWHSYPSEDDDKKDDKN
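HP1-beta protein (50 nM final) preincubated 30 min at room temperature with biotinylated H3(1-18)K9me3 peptide (50 nM) in PBS pH 7.4, 0.01% Tween-20, then compound added for 30 min. AlphaScreen streptavidin donor/nickel chelate acceptor beads (10 ug/mL final), 30 min dark, luminescence read.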
Numbers without * were called inactive; ? = inconclusive; . = no result given; [ ] = dose if it differs, or a comment. Hits are enriched below; roughly 10% of the tested compounds scored in any of these assays. Calls follow the shape of the dose curve; as a rule, active = well fitted curve in the direction sought with a large enough effect; inconclusive = small, poorly fitted or top-dose-only effect, or another doubt; inactive = no such curve, though single readings can be large; an effect the other way counts as inactive or inconclusive. Potency is read from the fitted curve at half-maximal effect.

SMILES	G9a inh	GLS inhibitor	BAZ2B inh	JMJD2A Tudor	HP1b chromo inh
CCOc1[nH]c(/N=C/c2ccc(OC)cc2)c(C#N)c1C#N	.	.	.	25µM*	?
C1=C(c2sc3ccccc3c2-c2ccc(OCCN3CCOCC3)cc2)CCCC1	.	-2%	.	?	2%
CN(C)c1ccc(C2N(c3ccc(F)cc3)C(=O)C3CCCN32)cc1 (stereo not given)	-87%	19%	20%	-19%	43%
COc1ccc(OCc2cc(C(=O)N3CCC(OC)CC3)no2)c2ccccc12	?	-11%	?	?	-10%
O=C(N/N=C/c1ccc(N2CCCCC2)o1)C(O)(c1ccccc1)c1ccccc1	13µM*	.	-28%	.	.
Cc1ccc(S(=O)(=O)NCCC(=O)Oc2ccc3ccc(=O)oc3c2)cc1	11%[59 µM]	12%	-3%	-16%	9%
COc1ccc(-c2csc(NC(=O)CSc3nc(C)nc4sc(C(=O)O)c(C)c34)n2)cc1	.	16%	50µM*	22µM*	22µM*
O=C(NCc1ccccc1)c1cc2sccc2n1Cc1ccc(F)cc1	4%[59 µM]	1%	2%	-16%	48%
CN(Cc1ccccc1)C(=S)NC(=O)c1ccccc1	50µM*	0%	-25%	-24%	19%
COc1cc(C)c(CNC2CCCCC2)cc1C	32µM*	-7%	?	5µM*	?
CCOc1ccc(/C=C2/SC(=S)N(C(C(=O)O)c3ccccc3)C2=O)cc1OCC (stereo not given)	45µM*	?	79µM*	?	?
O=C(Nc1ccccc1)C(=O)c1cn(CC(=O)N2CCCCC2)c2ccccc12	-1%[59 µM]	-13%	-38%	-11%	35%
CC(=O)c1cccc(NC(=O)CN2CCN(Cc3ccccc3)CC2)c1	7.1µM*	5%	?	0.79µM*	?
Cc1ccc(S(=O)(=O)NCCNC(=O)c2cc(OCC(F)(F)F)ccc2OCC(F)(F)F)cc1	-6%[59 µM]	1%	7%	-9%	33%
O=C(NC1CC1)c1cc(=S)[nH]c2ccccc12	.	-26%	.	18µM*	0%
COCCNC(=S)N(CCO)Cc1cc2cc3c(cc2[nH]c1=O)OCO3	?	7%	-2%	-15%	-9%
Cc1ccc2c(=O)cc(C(=O)Nc3sc4c(c3C(=O)NCc3ccco3)CCC4)oc2c1	-27%[59 µM]	-7%	-19%	-25%	22%
O=C(Nc1ccccc1F)c1ccc2ncsc2c1	45µM*	2%	7%	-10%	47%
Cc1ccc(/C=C/C(=O)Nc2ncc(C)s2)o1	13µM*	12%	?	-24%	-13%
CC(=O)NNc1cc(C)nc(NS(=O)(=O)c2ccc(C)cc2)n1	.	0%	-4%	-5%	24%
C#CCOCCOCCOCCNc1nc(N2CCN(C(=O)[C@H](C)n3cc(CCCN=C(N)N)nn3)CC2)nc(N2CCN(C(=O)[C@H](Cc3ccc(O)cc3)n3cc(CCO)nn3)CC2)n1	32µM*	.	?	.	.
COc1ccccc1NC(=O)CN1CC(=O)Nc2ccccc21	20µM*	-2%	.	9%	37%
O=C(C1=C(O)C(=O)N(Cc2ccco2)C1c1cccc(O)c1)c1ccco1 (stereo not given)	50µM*	-6%	-18%	-13%	26%
CCOCCCNC(=O)c1cc2c(=O)n(C)c3ccccc3c2n1C	10µM*	1%	-8%	-13%	17%
C#CCOCCOCCOCCNc1nc(N2CCN(C(=O)[C@H](CCCCN)n3cc(CC(C)O)nn3)CC2)nc(N2CCN(C(=O)[C@H](Cc3ccc(O)cc3)n3cc(CCO)nn3)CC2)n1 (stereo not given in full)	.	9%	.	-22%	14%
SMILES	G9a inh	GLS inhibitor	BAZ2B inh	JMJD2A Tudor	HP1b chromo inh
Cc1ccc(NC(=O)CSc2nc3ncc(Br)cc3[nH]2)cc1C	-13%	3%	-14%[57.1 µM]	-12%	48%
CCC(=O)Nc1nnc(S(=O)(=O)N2CCc3ccccc32)s1	-11%	4%	?	-11%	0%
O=C(NC(=S)NCc1ccccc1)c1ccccc1	45µM*	2%	-25%	-22%	30%
COc1ccc(Cl)cc1Nc1ccc2cc(S(=O)(=O)N3CCCCC3)ccc2n1	5µM*	-7%	9%	46%	68%
CCOC(=O)c1c(NC(=O)c2ccccc2)sc2c(O)c(CN(CC)CC)ccc12	50µM*	-3%	-8%	-22%	-5%
COc1ccc(C2C(C(=O)N3CCOCC3)CCC(=O)N2c2ccc(OC)cc2)cc1 (stereo not given)	-1%[12.7 µM]	-1%	18%	-15%	20%
CC(C)CCn1c(N2CCN(Cc3ccccc3)CC2)nc2c1c(=O)[nH]c(=O)n2C	23%[59 µM]	.	-6%	.	.
O=C1CNC(=O)N1CC(=O)N1CCCc2ccccc21	-7%[12.7 µM]	-3%	6%	-2%	25%
CC(C)Oc1ccc(OCCNC2CCCC2)cc1	?	-1%	?	3.5µM*	?
Cc1nn(Cc2ccccc2)c(Cl)c1/C=N/NC(=O)CNc1cccc(C(F)(F)F)c1	2%[59 µM]	0%	6%	-4%	33%
CNC(=O)COc1ccc(S(=O)(=O)N2CCCC2)cc1	-1%	?	-3%	11µM*	-14%
CCOC(=O)c1c(C)c(C(=O)Nc2ccc(N(C)C)cc2)c(C)n1CC	2µM*	12%	?	?	-10%
O=C1COc2ccc(-c3cc(-c4ccc(F)cc4)c4c(n3)-c3cc(Cl)ccc3OC4)cc2N1	5%[59 µM]	-1%	-15%	-7%	42%
COCCn1c(C)cc2c(c1=O)C(c1ccccc1F)C(C#N)=C(N)O2 (stereo not given)	-1%[12.7 µM]	1%	6%	-6%	28%
COC(=O)c1cc(OC)c(OC)cc1NC(=S)N1CCN(Cc2ccccc2)CC1	-3%[59 µM]	63%	?	-6%	22%
COC(=O)c1ccc([C@H]2Nc3ccc(S(=O)(=O)Nc4cccc(C)c4)cc3[C@H]3C=CC[C@H]32)cc1	4.5µM*	?	40µM*	35µM*	-14%
Cc1[nH]n(-c2ccccc2)c(=O)c1N=Nc1c(Cl)cccc1Cl	22µM*	0%	?	-22%	19%
CCc1cc(=O)oc2c3c(cc(OCC(=O)NC4CC4)c12)OC(C)(C)CC3	1%[12.7 µM]	16%	-5%	-22%	26%
Cc1[nH]c2ccc(F)cc2c1CCN(Cc1cccnc1)C(=S)Nc1ccccc1	56µM*	8%	.	?	-2%
NC(=O)C[n+]1cccc2ccccc21	?	4%	-12%	22µM*	17%
